# Experimental data as given in article PMC12864922, “TDP-43 directly inhibits mRNA accumulation in neurites through modulation of mRNA stability”.
# Over roughly 9,900 sequences, “r (bound/input frequency ratio)” has its median near 0.7; the highest 2% begin near 6.5. The list comes from a sample in which the highest values are over-represented; it also holds similar and randomly drawn sequences.
# B1: ENSMUSG00000035202.103|Lars2|4:8 (ssRNA)
# RNA: GGGAGUUCUACAGUCCGACGAUCGCUUCGAUAUCCGCAUGCUAGCUACACACUCCAGUGUCUUUUACCAUCACAGGCCCUGGCUCUGUGCUACCUCCCUAGAAUACCUGUGGUUCAUCACCUUCAGCUCACACUCCAUUCAGACAAUGCUCACUUAGGCCUACAAGCAAGGGAGAGGCUUAAGCACAAGGUCUUUAAGCUUGAUACUGUGCCUGGUCUCAAUGCCUAGAAAUUCCAACUUAACUGUCGCUAUCAUAAAGGAUUUUAAAUUUUUUUACAAGUGAGAACCUAGCAUGUCAAGGUCCUCUUGCGGUCGCACUAGUGUGGAAUUCUCGGGUGUCAAGG
# B2: ENSMUSG00000022095.202|Fam160b2 (ssRNA)
# RNA: GGGAGUUCUACAGUCCGACGAUCGCUUCGAUAUCCGCAUGCUAGCCGGGCACAGGUUGCCAGGAGGUGACAUGAAAGAGGAGGAAACUCCAUGACCUCUACAUCCCCCGCAGUCCUCCCAGCGGGGGAGGACUUCUCUGCUGCUCCGAAGAACAUCAUGCACUCCUGUGUGUGUGUGUGAGUGUGUGUGUGUGUGUGUGUGUGUGUGUGUGUGUAUGUGUGUGUAUAUGUGUGUGUGUGUGUGUAUGUGUGUGUGUGUGUGUGAGUGAGUGUGUGUGUGUGUGUGUGUGUGUGAGUGUGUGUGCUCUUGCGGUCGCACUAGUGUGGAAUUCUCGGGUGUCAAGG
# B3: ENSMUSG00000022095.199|Fam160b2 (ssRNA)
# RNA: GGGAGUUCUACAGUCCGACGAUCGCUUCGAUAUCCGCAUGCUACCCAUGCCACCUCUCGAAGCCGGGCACAGGUUGCCAGGAGGUGACAUGAAAGAGGAGGAAACUCCAUGACCUCUACAUCCCCCGCAGUCCUCCCAGCGGGGGAGGACUUCUCUGCUGCUCCGAAGAACAUCAUGCACUCCUGUGUGUGUGUGUGAGUGUGUGUGUGUGUGUGUGUGUGUGUGUGUGUGUAUGUGUGUGUAUAUGUGUGUGUGUGUGUGUAUGUGUGUGUGUGUGUGUGAGUGAGUGUGUGUGUGUGUGUGCUCUUGCGGUCGCACUAGUGUGGAAUUCUCGGGUGUCAAGG
# B4: ENSMUSG00000022095.200|Fam160b2 (ssRNA)
# RNA: GGGAGUUCUACAGUCCGACGAUCGCUUCGAUAUCCGCAUGCUACCACCUCUCGAAGCCGGGCACAGGUUGCCAGGAGGUGACAUGAAAGAGGAGGAAACUCCAUGACCUCUACAUCCCCCGCAGUCCUCCCAGCGGGGGAGGACUUCUCUGCUGCUCCGAAGAACAUCAUGCACUCCUGUGUGUGUGUGUGAGUGUGUGUGUGUGUGUGUGUGUGUGUGUGUGUGUAUGUGUGUGUAUAUGUGUGUGUGUGUGUGUAUGUGUGUGUGUGUGUGUGAGUGAGUGUGUGUGUGUGUGUGUGUGUGCUCUUGCGGUCGCACUAGUGUGGAAUUCUCGGGUGUCAAGG
# B5: ENSMUSG00000032194.22|Kank2 (ssRNA)
# RNA: GGGAGUUCUACAGUCCGACGAUCGCUUCGAUAUCCGCAUGCUAUCCCUCUGUCCCAUUCUGCCUCGGCAUUCCUCAGCCCCUGAACUUCCCUGAGGGAGCCCUGACAUCUACCAGGCUCAAGCUCCUGGAAGCCUUUCCCAGCACCCUGGGUUCAAAGCCAGAAAGCCAAGCUACAUUCUCCUCCCAGUUGGCACCAGUUGACAACGCCUUGGGUGUGGGUUUCUUGUAAAGAACAUAGAGAACAAUCAGCCGGCAAUUAUGGGAGGAGGAAGGGGGGGCAAGAAGAGAAAAUACUGUAUUCUCUCUUGCGGUCGCACUAGUGUGGAAUUCUCGGGUGUCAAGG
# B6: ENSMUSG00000035202.148|Lars2 (ssRNA)
# RNA: GGGAGUUCUACAGUCCGACGAUCGCUUCGAUAUCCGCAUGCUAUCUCCAACACGAAAAAAGCAAGGCAACUCUACCAAAGAAACUAAUUACAUACUUGUAUUCCCAAUAUGUGAGAAGCUGAGGAAGGAGGAUCAUGAGUUUAAAGCCAUCCUUGGUUACAUGAGACUCUUGUCUCAAAGAACUACCAGGGAUCCUAAUGGACAACAAAGGUUGAAAACCAUUGAAUUAAUAAAUGUUGUGAACCAUAAUUUCUACCCAGUCCUUCUUCCUUCAUUUUCAUCUCAUCUGGGAUAAGUUUAGCCCUCUUGCGGUCGCACUAGUGUGGAAUUCUCGGGUGUCAAGG
# B7: ENSMUSG00000043670.75|Diras1 (ssRNA)
# RNA: GGGAGUUCUACAGUCCGACGAUCGCUUCGAUAUCCGCAUGCUAUUUGAUCCCUGUGGAUCUGAAAACAGGGACCUGGCUAAGGAACUGCUCAUCCCAGUCAGGCCCAGAGAGGUUACCUUGCCUCUCCAUCUCUGUCCCUGUGUGCCCAGCCAUGCCCACUGUCCCUGUCCCUCACAUUCUAUCACUGUGACCUCUGGGGAGUGCCCAUUGACCUCAUCUUCCUUCACUAAUAUCUUAUUUCUUUCACCUGAUCCUGUCCUUUCCCCGUGACCUCUGACCUGUGGCCUUCCCUGGGUCCAGAACUCUUGCGGUCGCACUAGUGUGGAAUUCUCGGGUGUCAAGG
# B8: ENSMUSG00000058297.201|Spock2 (ssRNA)
# RNA: GGGAGUUCUACAGUCCGACGAUCGCUUCGAUAUCCGCAUGCUAAGGAAAUGGUUCCCUCUUGCCCCGACCAAUAGAAGGGCGUGUCCCCGAGACCCUUGUGAGGAACCACGGGGAGCUGUGACUUCCUGUGCCCAGAAGGUCCUGGAGGAGAGGCCCCAAAGCCUUAGUCCUCUCAGCCAUGACUUUCCUCUGUCUCAAGGGUCCCCAAGAUGGCCCUAGAAGAACCAUGCCCCAGACUCUAUUUAAAGCCCUAUAGCAUAUAUGAAUAGAGAACGGUGUAUCUAUCAGAGGGGACCACACUGCUCUUGCGGUCGCACUAGUGUGGAAUUCUCGGGUGUCAAGG
# B9: ENSMUSG00000061578.1546|Ksr2|104:108 (ssRNA)
# RNA: GGGAGUUCUACAGUCCGACGAUCGCUUCGAUAUCCGCAUGCUAAGAUCAUUUAUAAAGUUUUCUACACUUCUCAAAAAAAAAAAUAUUUCUAACCUUGGCUGUUGGACAGUCUGUGAGCCUGUGAGCCGGCAAGCCUGUUGUUUCUACACAUUAGUGCAAUGUUAGUGAGAAUCCAGUGUCUGAGUUAUUAAUGCCAAUAAAGAAUUUGAGAAUUACUGCAUCCGCUGCUGUCACUCCAGGUCAGAACUCUGCUGUUGUCUGUUGGAUGGAAGGAAGCUCCAGAGUGAGGAACAAUGGUUGCUCUCUUGCGGUCGCACUAGUGUGGAAUUCUCGGGUGUCAAGG
# B10: ENSMUSG00000029636.29|Wasf3|57:61;103:107 (ssRNA)
# RNA: GGGAGUUCUACAGUCCGACGAUCGCUUCGAUAUCCGCAUGCUAUCUCUGCACCCUCACAGUGGUAUUUCCCUGUAGCUUUAGUCCCUUUUGUAUUAACACACACAUUUGCUUCUGCACAUCCUUCUGGAUUUGUUGAGUAUUUACACACAAAUACUUAAGUGCCACAGAACACAGCACACCGUGCUGCACACCAGGAAACUCGCAGUAUUAGUGCAUCACCCUGGAACAGCAUCUUGCUUCCCUCUCAGCCGUGAGAGUCCCCUCUCCUGUCCAUCCUGAUUUGGUGGGCUUGCCACGUAUCUCUCUUGCGGUCGCACUAGUGUGGAAUUCUCGGGUGUCAAGG
# B11: ENSMUSG00000029636.244|Wasf3 (ssRNA)
# RNA: GGGAGUUCUACAGUCCGACGAUCGCUUCGAUAUCCGCAUGCUAUGACAGGGAAUGCCUGUGGGAUAAUUAAAAAUGGUUUUUGCUCAUGAGUUUGGGAUGUCACCCAGCCGCCCACAUCGCCUGCUAUGUGUGUGGACGCCUGUCCGCUUGGCCAGCUAUCCUGUAACACCUGCCAGUAGUAGGUUUUCCUCAUGUCACUAUGACAGUGAAAGCCCAUGUGCAAGCCCCUCCCUACGCCCUGCUUUGGCGUGUGUCUGAGUGCUCUGUGCUGCGCCAUGGCCAUCCUGGAGCCUGCGCACACGCUCUUGCGGUCGCACUAGUGUGGAAUUCUCGGGUGUCAAGG
# Biological target: TDP-43 (Homo sapiens, UniProt Q13148 1-414)
# Test: RNA Bind-n-Seq with designed 260-mer pool; 25 mM Tris-HCl, 150 mM KCl, 3 mM MgCl2, BSA (printed 500 mg/mL), 20 units/mL SUPERase IN; pH not stated; 500 nM RNA pool, 1 h, 4 C; TDP-43 5, 50, 500 nM; high values mean tight binding
# Settings: protein: recombinant; tags: SBP (GST cleaved off with PreScission; pGEX-GST-SBP)
# Summary of the method: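 The incubation lasted 1 h at 4 °C and used 500 nM of an in vitro-transcribed 260-nt 3′ UTR oligo pool with recombinant SBP-tagged TDP-43 at 5, 50 or 500 nM immobilized on streptavidin beads. It took place in 25 mM Tris-HCl, 150 mM KCl, 3 mM MgCl2, BSA and SUPERase IN. Bound RNA was washed, eluted with biotin, converted to cDNA, PCR-amplified and sequenced to give R, each oligo's normalized abundance in the bound sample divided by that in input. Two independent protein batches provided the duplicates.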
# TDP-43, sequence (Q13148 whole entry): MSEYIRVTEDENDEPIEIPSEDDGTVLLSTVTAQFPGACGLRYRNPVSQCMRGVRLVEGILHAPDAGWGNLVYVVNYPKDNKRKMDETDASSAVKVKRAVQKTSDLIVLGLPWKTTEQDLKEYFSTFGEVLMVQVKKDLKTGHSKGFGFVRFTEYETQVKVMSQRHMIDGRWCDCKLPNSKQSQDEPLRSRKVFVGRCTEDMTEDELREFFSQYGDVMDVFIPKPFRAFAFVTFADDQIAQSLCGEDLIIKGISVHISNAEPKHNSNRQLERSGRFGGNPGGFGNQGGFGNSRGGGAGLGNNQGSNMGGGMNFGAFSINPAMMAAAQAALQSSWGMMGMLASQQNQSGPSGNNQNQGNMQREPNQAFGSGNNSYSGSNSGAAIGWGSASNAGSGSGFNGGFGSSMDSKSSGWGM
row,Binder,binding signal
1,B1,0.427 R (bound/input frequency ratio)
2,B2,7.21 R (bound/input frequency ratio)
3,B3,8.67 R (bound/input frequency ratio)
4,B4,7.08 R (bound/input frequency ratio)
5,B5,0.911 R (bound/input frequency ratio)
6,B6,0.0673 R (bound/input frequency ratio)
7,B7,2.09 R (bound/input frequency ratio)
8,B8,0.372 R (bound/input frequency ratio)
9,B9,0.542 R (bound/input frequency ratio)
10,B10,0.499 R (bound/input frequency ratio)
11,B11,0.625 R (bound/input frequency ratio)
